# PubChem BioAssay
# Activity calls are given as the source filed them. No stated cut-off is given here; in the data, active means inhibition above about 31%; inactive means the rest.
# Experiment: MRP1 drug-resistance reversers in H69AR cells – cell-based, doxorubicin co-treatment, pilot screen (AID 601)
# Conditions: H69AR cells, CellTiter-Glo, 72 h; compound alone cytotoxicity; at 10 µM
row,Structure (SMILES),viability [%]
1,COc1ccccc1NC(=O)CSc1nnc(-c2ccncc2)o1,93.8
2,CCOc1ccc2oc(-c3ccccc3)c(C(=O)N3CCN(CCO)CC3)c2c1,72.9
3,O=S(=O)(NCC1CCCO1)c1ccc(S(=O)(=O)N2CCc3ccccc3C2)cc1 (stereo not given),94.8
4,CCC(C(=O)Nc1ncccn1)(C(F)(F)F)C(F)(F)F,103
5,O=C(Cc1ccc(Br)cc1)N1CCCCCC1,97.9
6,Cc1ccc2cc(C(c3nnnn3CC3CCCO3)N3CCc4ccccc4C3)c(=O)[nH]c2c1 (stereo not given),100
7,S=C(NCC1CCCO1)n1nnc2ccccc21 (stereo not given),74.8
8,CO/C([O-])=N/c1c[n+](-c2ccc(C)cc2)no1,90.5
9,CNc1ccc(C(O)(C(F)(F)F)C(F)(F)F)cc1C(O)(C(F)(F)F)C(F)(F)F,80.7
10,COc1ccccc1-n1c(SCC(=O)Nc2ccc3c(c2)OCO3)nc2c(c1=O)SCC2,87.4
11,O=c1cc(C(F)F)oc2c1ccc1ccccc12,81.7
12,CCOc1cc(C2/C(=C(/O)c3ccc(OC(C)C)cc3)C(=O)C(=O)N2CCCOC)ccc1O (stereo not given),99.1
13,Cc1ccc(S(=O)(=O)Cn2nnnc2CN(Cc2ccco2)Cc2cccs2)cc1,80.6
14,Cc1c(NC(=O)c2ccc(COc3ccc4ccccc4c3)o2)c(=O)n(-c2ccccc2)n1C,99
15,COc1ccc(Cc2nc(-c3ccc(Br)cc3)no2)cc1,98.2
16,CC(CCc1ccccc1)NC(=O)c1ccc(Br)o1 (stereo not given),93.5
17,O=C1CC(c2ccsc2)c2cc3c(cc2N1)OCCO3 (stereo not given),26.9
18,CCCN1C(=O)c2cc(C(=O)O)ccc2C1O (stereo not given),103
19,Cc1ccccc1-c1nc2ccccc2c(=O)n1C1CCS(=O)(=O)C1 (stereo not given),90.3
20,COC1CCCCC1NS(=O)(=O)c1ccccc1 (stereo not given),97.7

row,Structure (SMILES),viability [%]
1,CCOC(=O)N1CCN(Cc2nc3c(c(=O)[nH]c(=O)n3C)n2Cc2cc(C)ccc2C)CC1,96.1
2,O=C(NCC1COc2ccccc2O1)c1ccc(NC(=O)c2ccco2)cc1 (stereo not given),99.1
3,COCCN(C(=O)CNC(=O)c1ccco1)C(C(=O)NC1CCCCC1)c1cccc(OC)c1 (stereo not given),102
4,Cc1sc2ncnc(SCC(=O)N3CCCC3)c2c1C,93
5,CCC(C)(C)n1nnnc1C(c1ccc(OC)c(OC)c1)N1CCN(c2ccccc2)CC1 (stereo not given),88.8
6,OC(CN1CCCCC1)Cn1c(C(F)(F)F)nc2ccccc21 (stereo not given),83.4
7,O=C(CN(c1ccccc1)S(=O)(=O)c1ccccc1)N1CCN(Cc2ccc3c(c2)OCO3)CC1,96.9
8,COc1ccc(CC(=O)OCn2nnc3ccccc3c2=O)cc1,98
9,N#CC(C(=O)Nc1ccc(Cl)c(Cl)c1)=C1Nc2ccccc2N1,13.5
10,COc1ccc(C)cc1NC(=O)CN1CCN(S(=O)(=O)c2ccc(Cl)cc2)CC1,82.6
11,CCCCCn1c2nc3ccccc3nc2c2c(=O)n(CC(C)C)cnc21,87.3
12,CCn1ncc(C2=NOC(C(=O)Nc3ccc4c(c3)OCO4)C2)c1C (stereo not given),94.8
13,COc1ccc(CCNS(=O)(=O)c2ccc3c(c2)CCN3C(=O)CCC(=O)O)cc1OC,94.1
14,O=C(CS(=O)(=O)c1cn(Cc2ccc(Cl)cc2)c2ccccc12)N1CCOCC1,97
15,CCCS(=O)(=O)C(=C1Nc2ccccc2N1)S(=O)(=O)CCC,103
16,CCn1c(CCC(=O)Nc2nc3c(s2)CCCC3)nc2cc(S(=O)(=O)N(C)C)ccc21,85.4
17,Cc1nn(-c2ccccc2)c2c1C(O)n1c(nc3ccccc31)S2 (stereo not given),26.2
18,CCSc1nc2ccccc2n1CCC(=O)O,109
19,COc1cccc(CN=CC2=C(O)CC(C)(C)CC2=O)c1OC,100
20,CCOC(=O)NC(=O)CSc1nnnn1-c1ccc(Cl)cc1,106

# Experiment: yeast transport mutant growth inhibition pilot in 384-well plates, post-Golgi transport modulator project (AID 636)
# Conditions: absorbance 615 nm, about 18 h, stronger effect = higher value
row,Structure (SMILES),inhibition
1,COc1ccccc1NC(=O)CSc1nnc(-c2ccncc2)o1,0.91% (inactive)
2,CCOc1ccc2oc(-c3ccccc3)c(C(=O)N3CCN(CCO)CC3)c2c1,-4.42% (inactive)
3,O=S(=O)(NCC1CCCO1)c1ccc(S(=O)(=O)N2CCc3ccccc3C2)cc1 (stereo not given),0.26% (inactive)
4,CCC(C(=O)Nc1ncccn1)(C(F)(F)F)C(F)(F)F,0.27% (inactive)
5,O=C(Cc1ccc(Br)cc1)N1CCCCCC1,-4.08% (inactive)
6,Cc1ccc2cc(C(c3nnnn3CC3CCCO3)N3CCc4ccccc4C3)c(=O)[nH]c2c1 (stereo not given),-3.84% (inactive)
7,S=C(NCC1CCCO1)n1nnc2ccccc21 (stereo not given),-1.07% (inactive)
8,CO/C([O-])=N/c1c[n+](-c2ccc(C)cc2)no1,-6.49% (inactive)
9,CNc1ccc(C(O)(C(F)(F)F)C(F)(F)F)cc1C(O)(C(F)(F)F)C(F)(F)F,-5.33% (inactive)
10,COc1ccccc1-n1c(SCC(=O)Nc2ccc3c(c2)OCO3)nc2c(c1=O)SCC2,-0.55% (inactive)
11,O=c1cc(C(F)F)oc2c1ccc1ccccc12,-0.91% (inactive)
12,CCOc1cc(C2/C(=C(/O)c3ccc(OC(C)C)cc3)C(=O)C(=O)N2CCCOC)ccc1O (stereo not given),1.82% (inactive)
13,Cc1ccc(S(=O)(=O)Cn2nnnc2CN(Cc2ccco2)Cc2cccs2)cc1,-5.87% (inactive)
14,Cc1c(NC(=O)c2ccc(COc3ccc4ccccc4c3)o2)c(=O)n(-c2ccccc2)n1C,-5.47% (inactive)
15,COc1ccc(Cc2nc(-c3ccc(Br)cc3)no2)cc1,-0.13% (inactive)
16,CC(CCc1ccccc1)NC(=O)c1ccc(Br)o1 (stereo not given),-4.93% (inactive)
17,O=C1CC(c2ccsc2)c2cc3c(cc2N1)OCCO3 (stereo not given),-2.93% (inactive)
18,CCCN1C(=O)c2cc(C(=O)O)ccc2C1O (stereo not given),-1.07% (inactive)
19,Cc1ccccc1-c1nc2ccccc2c(=O)n1C1CCS(=O)(=O)C1 (stereo not given),0.26% (inactive)
20,COC1CCCCC1NS(=O)(=O)c1ccccc1 (stereo not given),-3.59% (inactive)

row,Structure (SMILES),inhibition
1,CCOC(=O)N1CCN(Cc2nc3c(c(=O)[nH]c(=O)n3C)n2Cc2cc(C)ccc2C)CC1,-2.27% (inactive)
2,O=C(NCC1COc2ccccc2O1)c1ccc(NC(=O)c2ccco2)cc1 (stereo not given),0% (inactive)
3,COCCN(C(=O)CNC(=O)c1ccco1)C(C(=O)NC1CCCCC1)c1cccc(OC)c1 (stereo not given),-1.3% (inactive)
4,Cc1sc2ncnc(SCC(=O)N3CCCC3)c2c1C,-2.08% (inactive)
5,CCC(C)(C)n1nnnc1C(c1ccc(OC)c(OC)c1)N1CCN(c2ccccc2)CC1 (stereo not given),-7.67% (inactive)
6,OC(CN1CCCCC1)Cn1c(C(F)(F)F)nc2ccccc21 (stereo not given),0% (inactive)
7,O=C(CN(c1ccccc1)S(=O)(=O)c1ccccc1)N1CCN(Cc2ccc3c(c2)OCO3)CC1,-6% (inactive)
8,COc1ccc(CC(=O)OCn2nnc3ccccc3c2=O)cc1,-5.6% (inactive)
9,N#CC(C(=O)Nc1ccc(Cl)c(Cl)c1)=C1Nc2ccccc2N1,-0.66% (inactive)
10,COc1ccc(C)cc1NC(=O)CN1CCN(S(=O)(=O)c2ccc(Cl)cc2)CC1,-3.55% (inactive)
11,CCCCCn1c2nc3ccccc3nc2c2c(=O)n(CC(C)C)cnc21,-0.79% (inactive)
12,CCn1ncc(C2=NOC(C(=O)Nc3ccc4c(c3)OCO4)C2)c1C (stereo not given),-3.97% (inactive)
13,COc1ccc(CCNS(=O)(=O)c2ccc3c(c2)CCN3C(=O)CCC(=O)O)cc1OC,-2.37% (inactive)
14,O=C(CS(=O)(=O)c1cn(Cc2ccc(Cl)cc2)c2ccccc12)N1CCOCC1,-1.87% (inactive)
15,CCCS(=O)(=O)C(=C1Nc2ccccc2N1)S(=O)(=O)CCC,-5.68% (inactive)
16,CCn1c(CCC(=O)Nc2nc3c(s2)CCCC3)nc2cc(S(=O)(=O)N(C)C)ccc21,5.27% (inactive)
17,Cc1nn(-c2ccccc2)c2c1C(O)n1c(nc3ccccc31)S2 (stereo not given),-6.85% (inactive)
18,CCSc1nc2ccccc2n1CCC(=O)O,-5.21% (inactive)
19,COc1cccc(CN=CC2=C(O)CC(C)(C)CC2=O)c1OC,-1.69% (inactive)
20,CCOC(=O)NC(=O)CSc1nnnn1-c1ccc(Cl)cc1,-5.2% (inactive)
